Screening results: PubChem BioAssay, several laboratories
This is a sample that favours compounds with a hit; in the whole collection about 1.4% have one here.
GALR2 antag = GALR2 antagonists in receptor-expressing cells, primary screen; inhibition, % at 4 µM; AID 828, 2007; Galanin receptor type 2 (Homo sapiens), O43603; antagonist mode; 0.39% of 140,000 active; in the data active = inhibition above about 27%;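 note: cells stimulated with galanin 1-16 at roughly its EC80; 0% = agonist challenge control and 100% = basal control without agonist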
Mac1 fbg enh = enhancers of CD11b/CD18 adhesion to fibrinogen, primary screen, K562 cells, luminescence; ATPlite luminescence; activation, % at 10 µM; 0.07% of 93,000 active;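 active = 10 µM primary screen giving 50% or more activity, confirmed by 40% or more on retest at that dose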
CD11b adhes inh = inhibitors of CD11b/CD18 adhesion to fibrinogen, primary screen, K562 cells, luminescence. Integrin beta-2 (Homo sapiens) + Integrin alpha-M (Homo sapiens), P05107+P11215. ATPlite luminescence; Mn2+ added to activate the integrin. inhibition, % at 10 µM. 0.54% of 93,000 active;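 active = primary inhibition of 50% or more at 10 µM, then 40% or more on retest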
S1P2 blocker = human S1P2 receptor antagonists, primary screen, cell-based; Sphingosine 1-phosphate receptor 2 (Homo sapiens), O95136; cell-based S1P2 antagonist assay, inhibition at 5 uM; inhibition, % at 5 µM; 0.21% of 97,000 active; AID 736, 2007; in the data active = inhibition above about 45%;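 note: CRE beta-lactamase reporter cells expressing human S1P2 stimulated with S1P; 0% = agonist at EC80 alone and 100% = agonist plus reference antagonist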
Target sequence (O95136 whole entry, looked up): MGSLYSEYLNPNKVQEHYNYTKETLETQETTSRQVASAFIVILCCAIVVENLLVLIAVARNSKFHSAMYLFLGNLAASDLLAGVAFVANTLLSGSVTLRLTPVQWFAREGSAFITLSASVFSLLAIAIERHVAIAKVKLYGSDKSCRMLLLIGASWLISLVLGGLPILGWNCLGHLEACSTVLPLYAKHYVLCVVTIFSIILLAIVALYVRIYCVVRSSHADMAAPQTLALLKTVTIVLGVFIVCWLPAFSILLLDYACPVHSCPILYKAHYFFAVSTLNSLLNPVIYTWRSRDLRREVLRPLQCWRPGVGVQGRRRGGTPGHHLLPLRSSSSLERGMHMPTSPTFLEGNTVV
GALR2 agonist = GALR2 receptor agonists, primary screen, cell-based | Galanin receptor type 2 (Homo sapiens), O43603 | GALR2-expressing cells, agonist activation read-out | activation, % (no concentration beside the values) | 0.48% of 140,000 active; in the data active = activation above about 5%, passing the limit was not always enough;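 note: 0% = vehicle buffer wells and 100% = reference agonist at full effect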
S1P2 ag = S1P2 receptor agonists, primary screen, cell-based. Sphingosine 1-phosphate receptor 2 (Homo sapiens), O95136. S1P2-expressing cell line, agonist reporter read-out. activation, % at 4.5 µM. 0.46% of 97,000 active. AID 729, 2007; in the data active = activation above about 16%;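 note: 0% = vehicle low control and 100% = maximal reference agonist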
GALR2 ag confirm = GALR2 agonists, retest of hits, confirmation, cell-based; 10% of 460 active; AID 864, 2007; GALR2-expressing cells, agonist activation; shares compounds with GALR2 agonist; activation, % at 5.6 µM; in the data active = activation above about 8.4%;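 note: 0% = buffer-only vehicle wells and 100% = full reference agonist response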
BLA activ ctr = activators of NFAT-driven beta-lactamase reporter, confirmation, counter-screen for GALR2 agonist project, CHO NFAT-bla cells, FRET readout | 10% of 460 active | beta-lactamase FRET activation | activation, % at 5.6 µM | shares compounds with GALR2 agonist;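 active = activation above the screen-wide mean activation plus 3 SD, cut at about 8% in these data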;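 note: 0% = DMSO with PBS wells and 100% = thapsigargin positive control wells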
Active calls of the source: *.

Cc1ccc(S(=O)(=O)Nc2nc3ccccc3s2)cc1 was read as GALR2 antag -1.8, Mac1 fbg enh -2.1, CD11b adhes inh 5.4, S1P2 blocker -27.9, GALR2 agonist -1.9 and S1P2 ag -2.3.
Screening COc1ccc(-c2cc(-c3cc(OC)ccc3O)[nH]n2)cc1 returned GALR2 antag 12.5, Mac1 fbg enh 1.2, CD11b adhes inh -38.9, S1P2 blocker -15.1, GALR2 agonist -3.4 and S1P2 ag -5.3.
Cc1cc(C)c2nc(NNC(=O)c3ccc(S(=O)(=O)N4CC(C)CC(C)C4)cc3)sc2c1 (stereo not drawn) was read as GALR2 antag 11.4, GALR2 agonist 43.8*, GALR2 ag confirm 13.7* and BLA activ ctr 1.8.
Screening Cc1ccccc1Nc1nc(-c2sc(NC(=O)c3ccccc3)nc2C)cs1 returned GALR2 antag 0.1, Mac1 fbg enh 11.0, CD11b adhes inh 2.2, S1P2 blocker -10.2, GALR2 agonist 18.9*, S1P2 ag -11.8, GALR2 ag confirm -1.0 and BLA activ ctr -2.9.
For CC(C)Oc1ccc(CSc2nnc3n(C)c(=O)c4c5c(sc4n23)CCCC5)cc1 the results were GALR2 antag 17.2, S1P2 blocker -3.9, GALR2 agonist 1.4 and S1P2 ag -6.4.
`COc1ccc(N(Cc2ccccc2)C(=O)CSc2nnc(Cn3nnc4ccccc43)o2)cc1` gave GALR2 antag 6.8, Mac1 fbg enh -2.1, CD11b adhes inh 20.8, S1P2 blocker -8.7, GALR2 agonist -0.4 and S1P2 ag -9.4.
For CC1(C)C=C(c2ccc(C=O)s2)CC(C)(C)N1C=O the results were GALR2 antag 3.2, GALR2 agonist 14.1*, GALR2 ag confirm -0.9 and BLA activ ctr -0.1.
`CC(C)(C)C1=C(C#N)C(c2ccc3c(c2)OCO3)C(C#N)=C(N)O1` (stereo not drawn) gave GALR2 antag 1.1, Mac1 fbg enh -0.6, CD11b adhes inh 5.3, S1P2 blocker 4.3, GALR2 agonist -1.3 and S1P2 ag -3.7.
Screening COc1ccc(Nc2sc(C(=O)c3ccc(Cl)cc3)c(N)c2C(=O)Nc2ccccc2OC)cc1 returned GALR2 antag -6.9, Mac1 fbg enh -2.9, CD11b adhes inh 75.1, S1P2 blocker -13.1, GALR2 agonist 14.1*, S1P2 ag -2.0, GALR2 ag confirm -1.6 and BLA activ ctr -2.4.
Screening CCC(C)N=CC1=C(O)C(C(=O)OC)C(C)(C)CC1=O (stereo not drawn) returned GALR2 antag -3.2, S1P2 blocker -4.9, GALR2 agonist 49.2*, S1P2 ag -6.7, GALR2 ag confirm 0.2 and BLA activ ctr -1.3.
Screening CCn1c(=O)cc(OCC(=O)Nc2cccc(C)n2)c2ccccc21 returned GALR2 antag 5.8, Mac1 fbg enh -0.8, CD11b adhes inh -30.8, S1P2 blocker -8.4, GALR2 agonist 119.8*, S1P2 ag 1.0, GALR2 ag confirm -0.9 and BLA activ ctr -1.2.
For Cc1cc2c(C)cc(=O)oc2c2c1NCCC2 the results were GALR2 antag -7.9, Mac1 fbg enh -7.0, CD11b adhes inh -0.1, S1P2 blocker -22.6, GALR2 agonist 13.4*, S1P2 ag 15.0, GALR2 ag confirm 0.6 and BLA activ ctr 3.7.
For O=C(Nc1cccc(NC(=S)NC(=O)c2cccs2)c1)c1ccccc1 the results were GALR2 antag -7.7 and GALR2 agonist -0.6.
Screening N/C(=N\O)c1ccc(NC(=O)c2cccs2)cc1 returned GALR2 antag 3.0, Mac1 fbg enh 0.9, CD11b adhes inh 7.3, GALR2 agonist 25.2*, GALR2 ag confirm -1.2 and BLA activ ctr -2.1.
`Cc1ccc2nc(Cl)c(C3CC(c4cccs4)=NN3C(=O)CCCC(=O)O)cc2c1` (stereo not drawn) gave GALR2 antag -1.4 and GALR2 agonist -0.5.
Screening Cc1ccc(CNC(=O)CCNC(=O)c2ccc(Br)o2)cc1 returned GALR2 antag -14.4, Mac1 fbg enh 2.1, CD11b adhes inh -29.7, S1P2 blocker -3.8, GALR2 agonist 28.3*, S1P2 ag -2.3, GALR2 ag confirm -1.0 and BLA activ ctr -1.9.
Screening Cc1cc(C)n(-c2nnc3n2N=C(c2ccccc2)CS3)n1 returned GALR2 antag 11.8, Mac1 fbg enh 0.4, CD11b adhes inh -0.1, S1P2 blocker 10.4, GALR2 agonist -2.8 and S1P2 ag -3.0.
For COc1ccc(C2=NOC(C(=O)NCc3ccc(F)cc3)C2)cc1OC (stereo not drawn) the results were GALR2 antag 7.6, Mac1 fbg enh 1.6, CD11b adhes inh 19.8, S1P2 blocker -14.1, GALR2 agonist 10.4, S1P2 ag 2.3, GALR2 ag confirm 0.7 and BLA activ ctr -0.8.
For CCOC(=O)N1CCC(NC(=O)C(CC(C)C)NC(=O)C2CCCCC2)CC1 (stereo not drawn) the results were GALR2 antag 2.4, Mac1 fbg enh 6.3, CD11b adhes inh -14.0 and GALR2 agonist -1.3.
Screening Cc1cc(C(F)(F)F)c(C#N)c(=O)[nH]1 returned GALR2 antag 6.5, S1P2 blocker -5.2, GALR2 agonist -2.5 and S1P2 ag -6.1.
For N#C/C(=C\c1cn(CCOc2ccccc2F)c2ccccc12)C(=O)NCc1cccs1 the results were GALR2 antag 2.7, GALR2 agonist 9.2*, GALR2 ag confirm 1.9 and BLA activ ctr 1.1.
For Cc1c([N+](=O)[O-])c([N+](=O)[O-])nn1CC(=O)NCCc1ccccc1 the results were GALR2 antag -6.1, Mac1 fbg enh -4.8, CD11b adhes inh 26.1 and GALR2 agonist 0.3.
Screening Cc1cnc(C(=O)OCC(=O)NCCc2ccccc2)cn1 returned GALR2 antag 17.2, Mac1 fbg enh -1.1, CD11b adhes inh -5.0, S1P2 blocker 14.9, GALR2 agonist -2.3 and S1P2 ag -5.3.
